Data reported in PubChem BioAssay AID1053205 (Broad Institute, 2014).
Entries with a potency or affinity are not part of this list. Records with an inconclusive call do not appear. Active and inactive are the calls of the source.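 Rule for the calls: active = compounds lowering the FRET ratio whose fitted half-maximal concentration is at most twice their top tested dose; inconclusive = flat partial drop between 30 and 70 percent, or bad fit; inactive = the rest.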

These compounds were tested against Voltage-dependent L-type calcium channel subunit alpha-1D (Homo sapiens) (UniProt Q01668) (assay: disruptors of CaV1.3 IQ/ICDI domain association – cell-based, HEK293, YFP-IQ/CFP-ICDI FRET, cherry-picks, dose response (AID 1053205)). Conditions: HEK293 YFP-IQ/CFP-ICDI FRET ratio, 10 min; series mostly up to 35 µM.
Voltage-dependent L-type calcium channel subunit alpha-1D (Homo sapiens), sequence (Q01668 whole entry, looked up, the tested form may be a part): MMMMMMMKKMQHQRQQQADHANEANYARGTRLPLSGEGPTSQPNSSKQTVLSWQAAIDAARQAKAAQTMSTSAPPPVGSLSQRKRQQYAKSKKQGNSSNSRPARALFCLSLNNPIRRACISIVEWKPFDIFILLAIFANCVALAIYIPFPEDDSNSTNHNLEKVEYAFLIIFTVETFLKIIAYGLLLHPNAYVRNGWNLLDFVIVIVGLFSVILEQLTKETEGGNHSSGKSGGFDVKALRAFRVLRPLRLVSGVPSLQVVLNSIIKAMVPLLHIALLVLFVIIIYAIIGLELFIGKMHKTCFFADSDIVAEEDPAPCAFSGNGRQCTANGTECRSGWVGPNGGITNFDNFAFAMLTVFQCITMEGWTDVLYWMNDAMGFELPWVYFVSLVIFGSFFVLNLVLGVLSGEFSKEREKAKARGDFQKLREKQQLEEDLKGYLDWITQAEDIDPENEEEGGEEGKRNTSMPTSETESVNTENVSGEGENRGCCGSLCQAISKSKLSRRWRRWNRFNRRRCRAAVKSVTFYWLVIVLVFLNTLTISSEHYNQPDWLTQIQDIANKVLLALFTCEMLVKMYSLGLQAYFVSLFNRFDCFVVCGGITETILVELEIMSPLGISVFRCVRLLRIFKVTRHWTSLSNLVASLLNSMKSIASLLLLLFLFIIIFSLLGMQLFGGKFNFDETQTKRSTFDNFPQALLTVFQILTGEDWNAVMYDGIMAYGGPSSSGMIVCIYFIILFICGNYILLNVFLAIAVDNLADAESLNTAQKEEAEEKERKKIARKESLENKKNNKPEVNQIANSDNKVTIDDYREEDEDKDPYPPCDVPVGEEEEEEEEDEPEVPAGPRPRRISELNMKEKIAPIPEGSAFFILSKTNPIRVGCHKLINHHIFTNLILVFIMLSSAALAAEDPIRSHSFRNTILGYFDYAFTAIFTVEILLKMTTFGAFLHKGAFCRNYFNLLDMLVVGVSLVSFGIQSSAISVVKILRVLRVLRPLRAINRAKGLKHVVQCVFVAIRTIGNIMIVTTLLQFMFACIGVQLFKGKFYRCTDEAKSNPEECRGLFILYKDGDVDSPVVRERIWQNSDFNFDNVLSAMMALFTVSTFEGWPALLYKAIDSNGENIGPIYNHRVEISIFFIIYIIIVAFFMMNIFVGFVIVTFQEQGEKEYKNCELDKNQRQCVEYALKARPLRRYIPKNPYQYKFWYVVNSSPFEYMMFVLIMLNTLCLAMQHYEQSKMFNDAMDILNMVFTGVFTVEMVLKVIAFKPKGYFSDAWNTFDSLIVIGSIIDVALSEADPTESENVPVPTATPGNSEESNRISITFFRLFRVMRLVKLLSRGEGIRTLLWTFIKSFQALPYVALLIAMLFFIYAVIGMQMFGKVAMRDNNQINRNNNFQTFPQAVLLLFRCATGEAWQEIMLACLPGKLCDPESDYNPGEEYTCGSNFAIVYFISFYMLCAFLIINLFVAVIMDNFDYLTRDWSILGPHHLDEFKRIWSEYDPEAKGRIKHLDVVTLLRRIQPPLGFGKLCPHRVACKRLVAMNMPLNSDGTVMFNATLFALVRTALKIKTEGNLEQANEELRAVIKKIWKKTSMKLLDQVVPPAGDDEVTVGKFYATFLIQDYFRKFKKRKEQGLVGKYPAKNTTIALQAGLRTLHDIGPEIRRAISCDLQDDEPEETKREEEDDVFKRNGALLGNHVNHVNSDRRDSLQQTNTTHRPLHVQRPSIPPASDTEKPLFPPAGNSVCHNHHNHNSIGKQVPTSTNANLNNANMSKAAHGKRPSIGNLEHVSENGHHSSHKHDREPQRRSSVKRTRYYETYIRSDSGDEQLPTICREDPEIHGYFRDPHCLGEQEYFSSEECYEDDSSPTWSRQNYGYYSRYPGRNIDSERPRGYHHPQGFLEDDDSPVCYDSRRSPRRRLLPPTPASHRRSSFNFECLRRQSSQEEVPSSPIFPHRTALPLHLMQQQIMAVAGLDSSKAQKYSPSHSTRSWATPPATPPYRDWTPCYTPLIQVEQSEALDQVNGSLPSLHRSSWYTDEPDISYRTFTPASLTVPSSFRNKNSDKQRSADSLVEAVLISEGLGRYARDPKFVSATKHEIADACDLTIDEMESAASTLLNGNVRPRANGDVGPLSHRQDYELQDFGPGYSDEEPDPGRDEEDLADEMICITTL

outcome, inactive:
CC(C)CCn1c(CN2CC(C)OC(C)C2)nc2c1c(=O)n(C)c(=O)n2C (stereo unspecified)
Cc1cccn2c(=O)c3cc(C(=O)NCc4ccc(F)cc4)c(=N)n(CCCN4CCOCC4)c3nc12
CCCN1CCN(C(=O)c2ccc(CS(=O)c3ccc(Br)cc3)o2)CC1 (stereo unspecified)
Cc1ccc(NC(=O)Nc2ccnc(-c3cccnc3)n2)cc1
COC(=O)C1=CN(Cc2ccc(OC)c(OC)c2)C=C(C(=O)OC)C1c1cccc(F)c1
COCc1cc(C)nc(SCC(=O)Oc2ccc(Cl)cc2)c1C#N
Cc1ccc(-c2nc3ccsc3c(=O)[nH]2)cc1
COCCCOc1cc(NCc2ccccc2)c2ncn(C(C)C)c2c1
COc1ccccc1/C=N/Nc1nc(C)cc(=O)[nH]1
O=C(O)c1ccc(N2N=C(c3ccccc3)CC2c2ccccc2)cc1 (stereo unspecified)
CC(=O)NNc1cc(N2CCOCC2)nc(N2CCOCC2)n1
CCc1cccc(C)c1NC(=S)NCc1ccc2c(c1)cc(C)n2C
Cc1ccc2c(c1)N(C(=O)CCC(=O)NCCCN1CCOCC1)CC(C)O2 (stereo unspecified)
COc1cc(C(=O)OCC(C)=O)cc(NC(=O)c2ccco2)c1OC
Cc1cc(-c2nc3cccnc3s2)ccc1NS(=O)(=O)c1cccs1
Cc1ccc(-n2c(C)cc(/C=N/NC(=O)Cn3c4ccccc4c(=O)c4ccccc43)c2C)cc1
C/C(=N\NC(=O)CC#N)c1cc2ccc(O)cc2oc1=O
COc1ccc(Cn2nnnc2C(CC(C)C)N2CCC(C(N)=O)CC2)cc1 (stereo unspecified)
CCOC(=O)C(NC(=O)c1ccccc1)(OCC1(CC)COC1)C(F)(F)F (stereo unspecified)
CCN(CC)c1ccc2cc(S(=O)(=O)c3ccc(Cl)cc3)c(=O)oc2c1
CCc1ccccc1S(=O)(=O)Cc1ccc(C(=O)N2CCN(c3ccccc3OC)CC2)o1
CCn1c(=NC(=O)CSC(C)=O)sc2cc(OC)ccc21
CCC(=O)NCCCNc1nc2c(C)cccc2cc1C#N
O=C(O)C1=CC[C@@H](c2ccc(Cl)cc2)N(S(=O)(=O)c2ccc(Cl)cc2)[C@H]1c1ccc(F)cc1
Cc1ccc2nc3c(cc(C(=O)NCc4ccccc4)c(=N)n3CCCn3ccnc3)c(=O)n2c1
O=C(Cn1ccc([N+](=O)[O-])n1)N1CCCCCC1
Cc1cc(-n2c(=O)c(C#N)cc3c(=O)n4ccccc4nc32)no1
NC(=O)c1cc([N+](=O)[O-])ccc1NCc1cccnc1
Cc1ccc(OCC(=O)NNc2c3ccccc3nc3ccccc23)cc1
COc1ccc(C2CC(c3cccs3)=NN2c2nc(C)c(C(C)=O)s2)cc1OC (stereo unspecified)
O=C(Nc1ccc(-c2ccco2)cc1)C1CCCN(Cc2ccco2)C1 (stereo unspecified)
CC(=O)c1cccc(-c2ccnc3c2CC(C(=O)NCc2ccc(F)c(F)c2)O3)c1 (stereo unspecified)
CCN(CC)Cc1c(O)c(Cl)cc2c(C)cc(=O)oc12
COc1ccccc1C1C2=C(CC(C)(C)CC2=O)N(CC(=O)O)C2=C1C(=O)CC(C)(C)C2
Clc1ccccc1C1=CC(c2ccco2)n2ncnc2N1 (stereo unspecified)
Cc1nc(CCNC(=O)Cc2ccc(Cl)cc2)cs1
